# NadD block: NadD (S. aureus) enzyme inhibition; inhibition, % at 20 µM; 360,000 tested, 0.78% active; purified NadD enzyme, colorimetric absorbance read-out; AID 602399; in the data active means inhibition above about 26%
# GRK2 inh: human GRK2 inhibition via aptamer displacement. P25098. inhibition of aptamer binding, % at 10 µM. bead flow cytometry, FAM-aptamer displacement from GRK2. 330,000 tested, 0.59% active;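 active means inhibition of aptamer binding above 40%, roughly 3 SD of noise, on plates passing a quality check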;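 further: median bead fluorescence of bound FAM aptamer so fluorescent compounds give negative values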
# B2AR ag: activates human beta-2 adrenergic receptor causing internalization. P07550. Am2.2-beta2AR cells, FAP receptor internalization, flow cytometry. response, % (concentration not given with the values). 340,000 tested, 0.43% active;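 active means response above a set limit, near 3 SD of response in nonfluorescent compounds, cut at about 42% in these data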
# Exocytosis inh: blocks lytic granule exocytosis. 360,000 tested, 0.66% active. inhibition, % at 10 µM. TALL-104 LAMP-1 surface exposure, flow cytometry; cells stimulated with thapsigargin and PMA;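 active means inhibition above about 55%, limit read from the data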
# PP1 inh: counter-screen for PP5 inhibitors: inhibitors of human PP1-alpha; P62136; purified PP1alpha, OMFP fluorescence; inhibition, % at 6.7 µM; 320,000 tested, 0.9% active;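 active means inhibition above the mean inhibition of all tested compounds plus 3 SD, computed separately for each screening campaign, cut at about 15% in these data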
# NadD inh conf: NadD (S. aureus) inhibition, single concentration confirmation; shares compounds with NadD block; purified S. aureus NadD, colorimetric enzyme assay; inhibition, % at 20 µM; 2,000 tested, 13% active; in the data active means inhibition mostly above about 42%, no sharp cut-off; inactive means mostly below about 42%
# Numbers without * were called inactive; / = not tested or not shown. Only some compounds are listed: those with a hit (about 2.9% of all), similar ones and a draw of the others.
SMILES,NadD block,GRK2 inh,B2AR ag,Exocytosis inh,PP1 inh,NadD inh conf
CC(C)(Sc1ccc(CCN(CCCCC2CCCCC2)C(=O)NC2CCCCC2)cc1)C(=O)O,46*,0,5,4,9,18
O=C(Nc1ccc([N+](=O)[O-])cc1)Nc1nc(-c2ccc(Cl)s2)cs1,51*,4,11,25,13,5
Cc1ccc(-c2csc(=Nc3cccnc3)n2CCCn2ccnc2)cc1C,1,/,4,3,3,/
Cc1ccc(-c2csc(N3CCN(c4cc5c(cc4Cl)nc(-c4ccncc4)n5CCN4CCCCC4)CC3)n2)cc1,31*,0,36,2,7,20
CCOCCCn1c(=N)c(C(N)=S)cc2c(=O)n3cccc(C)c3nc21,29,15,-5,9,4,/
CC(C(=O)Nc1cccc(S(=O)(=O)N2CCOCC2)c1)N1CCN(c2ccc(F)cc2)CC1 (centres undefined),-2,2,3,-2,-5,/
CC(C)C(=O)Nc1ccc(-c2nc3ccccc3c(=O)o2)cc1,-10,0,-7,1,-2,/
COc1ccc(CNC(=O)c2ccc(N3CCC4(CC3)CC(c3ccc(Cl)cc3)=NO4)c(N)c2)cc1,/,1,/,/,2,/
COC(=O)CCCC1=CC2=CC(=O)C(C)(OC(=O)c3cccs3)C(=O)C2=CN1Cc1ccc2c(c1)OCO2 (centres undefined),36*,3,10,-1,18*,28
O=C(Cc1cccc2ccccc12)Nc1ccc(-c2cc3ccccc3oc2=O)cc1,32*,0,-6,-1,17*,14
O=C(O)COc1ccccc1C1C2C(=O)N(c3ccccc3)C(=O)C2ON1c1ccccc1 (centres undefined),-1,0,10,-1,-1,/
CCN(CC1CCCN(CCc2cccc(OC)c2)C1)C(=O)C=C(C)C (centres undefined),1,2,1,22,3,/
[O-]/C(=C(\C(=S)Nc1ccccc1F)[n+]1ccccc1)c1ccc(-c2ccccc2)cc1,31*,1,-1,-1,2,3
O=C(CN1CCCCC1)Nc1nnc(-c2ccc([N+](=O)[O-])cc2)s1,33*,3,15,5,-3,13
O=C(CSC(=S)N1CCN(c2ccccc2)CC1)Nc1nc(-c2ccccc2)c(-c2ccccc2)o1,35*,0,-2,-7,0,2
CC(C)C[C@@H](CNCC(=O)[C@H](C)NC(=O)c1[nH]cnc1C(=O)N[C@@H](C)CN)NC(=O)c1nc[nH]c1C(=O)N[C@@H](Cc1ccccc1)C(=O)O,14,/,-3,-7,/,/
O=C(/C=C/c1cccs1)Nc1cccc(NC(=O)/C=C/c2cccs2)n1,32*,0,40,1,7,33
CCc1nc2ccc(C(=O)N3CCCCC3)cn2c1N(C)CCCc1ccccc1,1,/,/,25,/,/
CCOC(=O)c1ccc([N+](=O)[O-])c(CS(=O)(=O)c2ccc(Cl)cc2)c1,-2,0,10,7,2,/
Nc1nonc1-n1nnc(C(=O)N/N=C/C=C/c2ccccc2)c1CSC1=NCCS1,32*,0,-9,-5,3,26
COc1ccc(CNC(=O)CN2CCN(c3ccccc3)CC2)cc1,-8,0,-4,3,-1,/
O=C(Nc1cccc(N=Cc2cc(Br)cc(Br)c2O)c1)c1ccco1,41*,5,10,-4,-2,21
COc1cccc(Cn2cnc3c(NS(=O)(=O)c4ccc(Cl)cc4Cl)c(C)c(C)cc32)c1,26,2,8,23,3,/
CN(Cc1cn(C)nc1-c1ccccc1F)CC1CCCCO1 (centres undefined),-7,2,7,3,-1,/
CCOc1ccc(C(=O)Nc2ccc(N3CCCC3)cc2)cc1,35*,0,10,-3,8,-4
SMILES,NadD block,GRK2 inh,B2AR ag,Exocytosis inh,PP1 inh,NadD inh conf
C[C@H](NC(=O)c1ccc(Cl)cc1)C(=O)NNC(=O)c1cccs1,1,0,4,-3,-1,/
CCOC(=O)Cc1csc(NC(=O)c2sc3nc4c(C)cc(C)cc4cc3c2N)n1,40*,0,-72,2,6,2
O=C(Cn1c(=O)n(Cc2ccco2)c(=O)c2c3c(sc21)CCCCC3)Nc1ccccc1,51*,2,1,1,8,41
CN(C)c1ccc(NC(=S)NC23CC4CC(CC(C4)C2)C3)cc1,-4,0,1,-6,2,/
Cc1ccc(C(=O)C2=C(O)C(=O)N(Cc3ccco3)C2c2ccc(N(C)C)cc2)o1 (centres undefined),5,3,5,-4,14,/
CCSc1nnc(-c2cccnc2)n1-c1ccc(Cl)c(C)c1,0,0,12,1,-4,/
Cc1ccnc(NS(=O)(=O)c2ccc(NC(=O)c3cc(-c4ccc(Br)cc4)nc4ccccc34)cc2)n1,74*,2,-1,11,14,46*
CNc1ccc(Br)cc(C(=O)/C=C/c2cccc(Cl)c2Cl)c1=O,49*,/,-115,98*,/,16
O=C(O)C(c1ccccc1)C1(O)CC2CCC1C2 (centres undefined),1,/,-1,0,/,/
CCCCn1c(N)c(N(CC(C)C)C(=O)c2cccs2)c(=O)[nH]c1=O,1,2,-3,-5,-4,/
CCc1nnc(NC(=O)CSc2nc(-c3ccccc3)cc(-c3ccc(F)cc3)c2C#N)s1,44*,4,-10,-1,-3,4
CC(=O)Nc1nc(-c2ccc([N+](=O)[O-])cc2)cs1,-1,1,12,9,-2,/
CCOC(=O)C1=C(N)n2c(s/c(=C\c3ccco3)c2=O)=C(C(=O)OC(C)C)C1c1ccco1 (centres undefined),32*,6,65*,2,-4,18
CCc1ccc(NC(=O)CSc2nc3cc(C(=O)OC)ccc3c(=O)n2Cc2ccco2)cc1,26,0,4,-2,-2,/
Cc1ccc(Cn2c(C(CO)Nc3nc(-c4ccc(Cl)c([N+](=O)[O-])c4)cs3)nc3ccccc32)cc1 (centres undefined),51*,0,14,-13,12,41
COc1ccc(-c2csc3nc(C(C)C)oc(=O)c23)cc1OC,-1,1,-4,0,1,/
CCCOc1ccc(C(=O)NNC(=S)NC(=O)c2cc(-c3ccc(Cl)cc3)nc3ccccc23)cc1,79*,0,10,2,2,14
O=C(COC(=O)CN1C(=O)c2ccccc2C1=O)Nc1cccc(F)c1,-3,0,5,1,-3,/
COc1cc(C2C(C#N)=C(N)Oc3c2ccc2ccccc32)ccc1OCC(=O)Nc1cccc(C)c1 (centres undefined),30*,0,-9,-1,14,41
NC(=O)c1c(NC(=O)COC(=O)CSc2nnc(-c3ccc(Cl)cc3)o2)sc2c1CCC2,40*,2,-4,-1,6,8
